A selection: hits, their analogues and other compounds. The true share with any hit is near 0.35%.
Anesthetic bind: candidate novel general anesthetic via apoferritin binding; P02791; apoferritin/1-aminoanthracene competitive binding, fluorescence; Potency, µM (doses to about 77.5 µM), usual class: inhibitors; 0.074% of 350,000 active; AID 485281; also: nearly all actives have a fitted effect of over 20% in size
Target sequence (P02791 2-175 limits assumed): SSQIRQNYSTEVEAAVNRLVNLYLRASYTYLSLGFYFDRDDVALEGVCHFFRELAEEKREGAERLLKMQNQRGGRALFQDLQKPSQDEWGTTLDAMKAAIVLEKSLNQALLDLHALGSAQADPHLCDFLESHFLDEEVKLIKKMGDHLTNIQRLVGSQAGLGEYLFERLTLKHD
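Apoferritin-based anesthetic binding model; compound displacement of fluorescent 1-AMA measured as endpoint fluorescence after 10 minutes at room temperature, scaled to free-ligand and complex controls.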
LDHA inh: LDHA (human) enzyme inhibition; activity change, % (values are at about 110 or 230 µM); purified LDHA, NADH/diaphorase-resazurin fluorescence; hits give low values; 0.15% of 480,000 active; P00338; in the data active = activity change below about -30%; inconclusive = mostly about -25% to -30%
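Remaining NADH was detected by diaphorase (0.133 mg/mL) converting 37 µM resazurin to fluorescent resorufin, read at 0 and 20 minutes. The preceding 5-minute room-temperature reaction used 2 nM LDHA, 0.2 mM sodium pyruvate and 0.06 mM NADH at pH 7.4.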
A-T KAP1 phos: potential ataxia-telangiectasia treatment | F2112 A-T fibroblasts, KAP-1 phosphorylation AlphaLISA; neocarzinostatin DNA damage 30 min before lysis | Potency, µM (series often up to 57.5 µM), most hits filed as activators | 0.19% of 320,000 active; also: nearly all actives have a fitted effect of over 45% in size
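ATM-like activity read as KAP-1 phosphorylation via AlphaLISA donor/acceptor antibody pairs after lysis and 6 hr at 25C. Cells were ATM-null patient fibroblasts (F2112, hTERT), dosed 60 min, then exposed to the DSB inducer NCS for 30 min.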
RGS4 inhibitor: blocks human RGS4-accelerated GTP hydrolysis | P49798 | Transcreener GDP fluorescence polarization, RGS4-accelerated GTP hydrolysis | Potency, µM (highest dose often 114 µM), most hits filed as inhibitors | 0.039% of 390,000 active; also: nearly all actives have a fitted effect of over 75% in size
Target sequence (P49798 whole entry, looked up): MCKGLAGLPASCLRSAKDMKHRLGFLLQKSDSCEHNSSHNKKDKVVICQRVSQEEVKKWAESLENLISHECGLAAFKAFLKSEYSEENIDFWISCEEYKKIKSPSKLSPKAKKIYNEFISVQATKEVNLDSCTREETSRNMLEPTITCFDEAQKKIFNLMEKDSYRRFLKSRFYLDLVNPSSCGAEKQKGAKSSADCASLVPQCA
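MLSMR compounds (23 nl, pin-transferred) preincubated 10 min at room temperature with a 500nM (2x) first reagent, then RGS4 at 900nM (2x) plus Transcreener GDP mix added; fluorescence polarization (620/688 nm) read before and after 90 min at 30 °C.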
A number is an active result; . = inactive; ? = inconclusive; / = no result shown; ! = a repeat was not active. Unless noted, calls follow the shape of the dose curve; as a rule, active = well fitted curve in the direction sought with a large enough effect; inconclusive = small, poorly fitted or top-dose-only effect, or another doubt; inactive = no such curve, though single readings can be large; an effect the other way counts as inactive or inconclusive.

SMILES	Anesthetic bind	LDHA inh	A-T KAP1 phos	RGS4 inhibitor
Cc1ccc[n+](CC(=O)c2ccccc2)c1	.	/	1.1µM	/
Clc1ccc(-c2ccc(CNC3CN4CCC3CC4)o2)c(Cl)c1 (stereo not drawn)	/	.	/	/
O=C(Nc1ccccc1OC(=O)N1CCCCC1)N1CCCCC1	?	.	.	.
CCOC(=O)C1CCCN(Cc2ccc(-c3ccccc3)cc2)C1 (stereo not drawn)	.	.	25µM	.
COc1ccccc1CN1CCN(Cc2ccc(Cl)cc2)CC1	.	-34	.	.
CCOc1ccccc1N=C1SCCCN1C	.	-38	.	.
N[n+]1cn[nH]c1	/	.	/	/
Brc1c(NC2=NCCN2)ccc2nccnc12	.	.	.	19µM
c1coc(CN2Cc3ccccc3-n3nncc3C2)c1	/	-32	/	/
CCCN1CCc2cccc3c2C1Cc1ccc(O)c(O)c1-3 (stereo not drawn)	.	/	/	.
O=C(Oc1ccc2cc(Br)ccc2c1)N1CCCCCC1	.	/	35µM	/
COCCNC(=O)NC(=O)CCl	/	.	/	/
BrCC1C[n+]2c(SCc3ccccc3)nc3sc4c(c3c2O1)CCCC4 (stereo not drawn)	.	.	40µM	.
CN1CCCC(C(O)(c2ccccc2)c2ccccc2)C1 (stereo not drawn)	.	.	3.2µM	.
c1cncc(CNCCN2CCCC2)c1	/	.	/	/
CCCC(=O)c1cn(Cc2ccc(C#N)cc2)c2ccccc12	/	.	/	/
Cc1c(F)c(F)c(COC(=O)C2C(/C=C(\Cl)C(F)(F)F)C2(C)C)c(F)c1F (stereo not drawn)	.	/	/	/
CC1(C)C(C=C(Cl)Cl)C1C(=O)OCc1cccc(Oc2ccccc2)c1 (stereo not drawn)	.	.	40µM	.
CCN(CC)P(=O)(NC(=O)C(Cl)(Cl)Cl)N(CC)CC.[Cl-].[Cl-].[Cl-].[Nd+3]	.	-49	/	?
CCCN1CCc2cc(O)cc3c2[C@H]1Cc1ccc(O)c(O)c1-3	/	.	/	0.53µM!
O=C(COc1ccc(Br)cc1)N1CCN(Cc2ccncc2)CC1	.	-39	.	.
COc1ccccc1CNCCc1c[nH]c2ccccc12	/	.	/	/
Cc1cccc(-n2c(/C=C/c3ccco3)nc3ccccc3c2=O)c1	/	.	/	/
CC(C)(C)C(=O)NC(Sc1nccc(SC(NC(=O)C(C)(C)C)C(Cl)(Cl)Cl)n1)=C(Cl)Cl (stereo not drawn)	/	.	/	/
CCN1C(=O)NC(=O)/C(=C\c2ccc(N3CCOCC3)cc2OC)C1=O	.	/	.	/
SMILES	Anesthetic bind	LDHA inh	A-T KAP1 phos	RGS4 inhibitor
COC(=O)C12CCC(CC1c1ccccc1)OC2=O (stereo not drawn)	/	.	/	/
C/C(=N\NC(N)=S)C12CC3CC(CC(C3)C1)C2	8.9µM	.	.	?
O=C1NC(=O)N(Cc2cccs2)C(=O)/C1=C/c1ccc(N2CCOCC2)cc1	.	-46	.	?
Cc1cc(C(=O)CCl)c(C)[nH]1	/	.	/	/
Cc1ccc(CN2CCN(Cc3ccc(F)cc3)CC2)cc1	/	.	/	/
c1ccc(CN2Cc3ccccc3-n3nncc3C2)cc1	/	.	/	/
CN(C)c1ccc(-[n+]2ccc(-c3cc[n+](-c4ccc(N(C)C)cc4)cc3)cc2)cc1	/	.	/	/
CC(C)C(C)NC(=O)COC(=O)c1cn(C)c2ccccc12 (stereo not drawn)	/	.	/	/
Cc1c(C=O)c(C)n(C(C)C)c1C	/	.	/	/

From PubChem
